Assay results taken from PubChem BioAssay AID1159580 (chemical genetic matrix, 2015).
Several values for one entry are separate records, joined by “and”; a condition that tells them apart may be missing. Identical values can stand only once. The whole screen tested about 5,500 compounds, of which about 2,000 (36%) were called active. Not shown: some 18% with an inconclusive outcome. No stated cut-off is given here; in the data, active means normalized growth mostly below about 0.91 (no sharp cut-off); inconclusive means no clear call, values can overlap the other calls; inactive means mostly above about 0.92. This is one part of the list.

Test: chemical genetic growth profiling, strain panel (AID 1159580);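 further: tested at 20 µM; growth read once vehicle control cultures reached saturation at 30 °C; 1 = growth at the plate median or of vehicle wells; lower values mean less growth of the strain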
Conditions: growth OD

Measured: normalized growth

CCn1cc(C(=O)O)c(=O)c2cc(F)c(N3CCNC(C)C3)c(F)c21 (stereo not given)
inactive: S. cerevisiae deletion strains, locus YJR075W, strain HOC1, hits give low values 0.991 and 0.993 | S. cerevisiae deletion strains, locus YKL009W, strain mrt4, hits give low values 0.979 | S. cerevisiae deletion strains, locus YKL068W, hits give low values 0.981 | S. cerevisiae deletion strains, locus YKL085W, strain MDH1 (second series), hits give low values 0.985 | S. cerevisiae deletion strains, locus YKL085W, strain MDH1, hits give low values 0.985 | S. cerevisiae deletion strains, locus YKL160W, strain elf1, hits give low values 0.943 | S. cerevisiae deletion strains, locus YKL190W, strain CNB1, hits give low values 0.995 | S. cerevisiae deletion strains, locus YKR001C, strain vps1, hits give low values 0.993 | S. cerevisiae deletion strains, locus YKR026C, strain gcn3, hits give low values 0.996 | S. cerevisiae deletion strains, locus YKR091W, strain srl3, hits give low values 0.982 | S. cerevisiae deletion strains, locus YLL001W, strain dnm1, hits give low values 0.985 | S. cerevisiae deletion strains, locus YLL026W, hits give low values 0.99 | S. cerevisiae deletion strains, locus YLL041C, strain sdh2, hits give low values 0.975 | S. cerevisiae deletion strains, locus YLR027C, strain aat2, hits give low values 0.992 | S. cerevisiae deletion strains, locus YLR039C, strain RIC1, hits give low values 0.973 | S. cerevisiae deletion strains, locus YLR058C, strain SHM2, hits give low values 0.995 | S. cerevisiae deletion strains, locus YLR102C, strain apc9, hits give low values 0.986 | S. cerevisiae deletion strains, locus YLR113W, strain HOG1, hits give low values 1.06 | S. cerevisiae deletion strains, locus YLR221C, strain rsa3, hits give low values 1 | S. cerevisiae deletion strains, locus YLR258W, strain gsy2, hits give low values 0.98 | S. cerevisiae deletion strains, locus YLR262C, strain YPT6 (second series), hits give low values 0.996 | S. cerevisiae deletion strains, locus YLR262C, strain YPT6, hits give low values 0.979 | S. cerevisiae deletion strains, locus YLR268W, strain sec22, hits give low values 0.988 | S. cerevisiae deletion strains, locus YLR320W, strain mms22, hits give low values 0.961 | S. cerevisiae deletion strains, locus YLR330W, strain CHS5, hits give low values 0.982 | S. cerevisiae deletion strains, locus YLR342W, strain FKS1 (second series), hits give low values 0.951 | S. cerevisiae deletion strains, locus YLR342W, strain FKS1, hits give low values 0.957 | S. cerevisiae deletion strains, locus YLR357W, strain rsc2, hits give low values 0.919 | S. cerevisiae deletion strains, locus YLR370C, strain arc18, hits give low values 0.965 | S. cerevisiae deletion strains, locus YLR371W, strain rom2, hits give low values 0.992 | S. cerevisiae deletion strains, locus YLR384C, strain iki3, hits give low values 0.964 | S. cerevisiae deletion strains, locus YLR418C, strain cdc73, hits give low values 0.892 | S. cerevisiae deletion strains, locus YML016C, strain PPZ1, hits give low values 0.991 | S. cerevisiae deletion strains, locus YML032C, strain rad52, hits give low values 0.994 | S. cerevisiae deletion strains, locus YML120C, strain ndi1, hits give low values 0.993 | S. cerevisiae deletion strains, locus YML124C, strain tub3, hits give low values 0.996 | S. cerevisiae deletion strains, locus YMR058W, strain fet3, hits give low values 0.994 | S. cerevisiae deletion strains, locus YMR078C, strain ctf18, hits give low values 0.982 | S. cerevisiae deletion strains, locus YMR125W, strain sto1, hits give low values 0.961 | S. cerevisiae deletion strains, locus YMR129W, hits give low values 0.971 | S. cerevisiae deletion strains, locus YMR205C, strain PFK2, hits give low values 0.985 | S. cerevisiae deletion strains, locus YMR223W, strain ubp8, hits give low values 0.976 | S. cerevisiae deletion strains, locus YMR231W, strain pep5, hits give low values 0.984 | S. cerevisiae deletion strains, locus YMR263W, strain SAP30, hits give low values 1 | S. cerevisiae deletion strains, locus YMR307W, strain GAS1, hits give low values 1.01 | S. cerevisiae deletion strains, locus YNL067W, strain RPL9B, hits give low values 1.03 | S. cerevisiae deletion strains, locus YNL071W, strain lat1, hits give low values 0.977 | S. cerevisiae deletion strains, locus YNL128W, strain TEP1, hits give low values 0.964 | S. cerevisiae deletion strains, locus YNL153C, strain GIM3, hits give low values 1.06 | S. cerevisiae deletion strains, locus YNL175C, strain NOP13, hits give low values 0.998 | S. cerevisiae deletion strains, locus YNL183C, strain NPR1, hits give low values 0.962 | S. cerevisiae deletion strains, locus YNL197C, strain WHI3, hits give low values 1 | S. cerevisiae deletion strains, locus YNL209W, strain ssb2, hits give low values 0.965 | S. cerevisiae deletion strains, locus YNL224C, strain SQS1, hits give low values 0.994 | S. cerevisiae deletion strains, locus YNL233W, strain BNI4, hits give low values 1.03 | S. cerevisiae deletion strains, locus YNL248C, strain rpa49, hits give low values 0.926 | S. cerevisiae deletion strains, locus YNL250W, strain rad50, hits give low values 0.943 | S. cerevisiae deletion strains, locus YNL271C, strain bni1, hits give low values 0.992 | S. cerevisiae deletion strains, locus YNL298W, strain CLA4, hits give low values 0.988 | S. cerevisiae deletion strains, locus YNL307C, strain MCK1, hits give low values 0.984 | S. cerevisiae deletion strains, locus YNL322C, strain KRE1 (second series), hits give low values 0.964 | S. cerevisiae deletion strains, locus YNL322C, strain KRE1, hits give low values 1.02 | S. cerevisiae deletion strains, locus YNR049C, strain mso1, hits give low values 0.975 | S. cerevisiae deletion strains, locus YNR052C, strain pop2, hits give low values 0.989 | S. cerevisiae deletion strains, locus YOL006C, strain TOP1, hits give low values 1.08 | S. cerevisiae deletion strains, locus YOL012C, strain htz1 1.44 | S. cerevisiae deletion strains, locus YOL147C, strain pex11, hits give low values 0.985 | S. cerevisiae deletion strains, locus YOR001W, strain rrp6, hits give low values 1 | S. cerevisiae deletion strains, locus YOR061W, strain CKA2, hits give low values 0.993 | S. cerevisiae deletion strains, locus YOR069W, strain VPS5, hits give low values 0.988 | S. cerevisiae deletion strains, locus YOR070C, strain gyp1, hits give low values 0.985 | S. cerevisiae deletion strains, locus YOR080W, strain dia2, hits give low values 0.972 | S. cerevisiae deletion strains, locus YOR083W, strain WHI5 (second series), hits give low values 0.992 | S. cerevisiae deletion strains, locus YOR083W, strain WHI5, hits give low values 0.897 | S. cerevisiae deletion strains, locus YOR106W, strain vam3, hits give low values 0.931 | S. cerevisiae deletion strains, locus YOR136W, strain idh2, hits give low values 0.998 | S. cerevisiae deletion strains, locus YOR144C, strain elg1, hits give low values 0.992 | S. cerevisiae deletion strains, locus YOR184W, strain ser1, hits give low values 0.988 | S. cerevisiae deletion strains, locus YOR231W, strain MKK1, hits give low values 1.04 | S. cerevisiae deletion strains, locus YOR265W, strain rbl2, hits give low values 0.972 | S. cerevisiae deletion strains, locus YOR270C, strain vph1, hits give low values 0.982 | S. cerevisiae deletion strains, locus YOR290C, strain snf2, hits give low values 0.968 | S. cerevisiae deletion strains, locus YOR316C, strain cot1, hits give low values 1 | S. cerevisiae deletion strains, locus YPL051W, strain arl3, hits give low values 0.971 | S. cerevisiae deletion strains, locus YPL055C, strain LGE1, hits give low values 0.985 | S. cerevisiae deletion strains, locus YPL078C, strain atp4, hits give low values 0.957 | S. cerevisiae deletion strains, locus YPL106C, strain sse1, hits give low values 0.939 | S. cerevisiae deletion strains, locus YPL240C, strain hsp82, hits give low values 0.983 | S. cerevisiae deletion strains, locus YPL256C, strain CLN2, hits give low values 1.04 | S. cerevisiae deletion strains, locus YPR119W, strain clb2, hits give low values 0.993 | S. cerevisiae deletion strains, locus YPR141C, strain kar3, hits give low values 0.985 | S. cerevisiae deletion strains, locus YPR163C, strain tif3, hits give low values 0.986 | S. cerevisiae deletion strains, locus YPR167C, strain met16, hits give low values 0.999 | S. cerevisiae deletion strains, strain wtn01, hits give low values 0.998 | S. cerevisiae strains, strain wild type, hits give low values 0.997
